This passage reports Percent Effect results from ChEMBL document CHEMBL3988442, “University of Dundee, Small-Polar-MMV Screening Library” (2021).

For the assay, the target named is AMP-activated protein kinase, AMPK (Homo sapiens) (UniProt P54646+O43741+P54619+Q9UGJ0+Q9Y478+Q13131+Q9UGI9). Briefly: AMP-dependent Kinase enzyme assay. An in vitro enzyme assay that detects ADP turnover that is directly proportional to AMPK activity. This uses naive AMPK that is activated during the assay with MK-8722. More on the design: scale not given: direction of the effect not stated beside the values. Conditions: 30 µM. It counts as functional.
On to `CCN(CC)C(CNC(=O)c1ccnc(N(C)C)c1)c1ccsc1` (stereo not given), for which the Percent Effect was -4.85%. `CN1CC(C(=O)NCCc2ccc3c(c2)OCCO3)CC1=O` (stereo not given): the Percent Effect was found to be 2.3%. Regarding `CCc1noc(C)c1C(=O)N1CCC2(CCCN(CC(C)(C)C)C2=O)C1` (stereo not given), the Percent Effect is 7.67%. Under `COc1ccc(Cl)cc1CN(C)C(=O)CN1C(=O)OC[C@@H]1C(C)C` stands 1.71%. Under `COc1cccc2c1OCC(Cc1cc(C(N)=O)ccn1)C2` (stereo not given) stands -13%; under `O=C(O)c1ccn(-c2ccccc2NC(=O)c2ccccc2Cl)n1`, 5.51%; under `O=C(CCc1ccc(Cl)cc1)N[C@@H]1CC[C@@H](O)[C@@H]1O`, 14.5%. In the case of `Fc1ccc(OCCCNC2=NCCCN2)cc1`, the Percent Effect worked out at 0.73%. In the case of `COC(CNC(=O)c1ccoc1)c1cccc(Cl)c1` (stereo not given) it was -1.5%.

In the case of `COCCNc1ccc(CC2CCCN(C3CCCC3)C2)nn1` (stereo not given), the Percent Effect was determined as 4.32%.

Turning to `Cc1noc(CCNC(=O)C2CSCN2C(=O)C2CCCC2)n1` (stereo not given), the Percent Effect came to 3.34%. Under `O=C(C1CCCO1)N1CCC(n2cc(-c3ccc(F)cc3)nn2)CC1` (stereo not given) stands 3.48%. For `Cc1ccc(S(=O)(=O)N(CCO)C2CC2)cc1N(C)C`, the Percent Effect is -7.34%.

`CCc1cc(N2CCC(NCCc3ccccc3F)CC2)nc(C)n1`: the Percent Effect was found to be 1.26%.

Turning to `N#Cc1c(N)nc2c(c1-c1c[nH]nc1C1CCCCC1)CC(N)CC2` (stereo not given), the Percent Effect was determined as 23.9%. Take `COCCCN1CC2(CCCN(CCn3cc(Cl)cn3)C2)CCC1=O` (stereo not given): the Percent Effect is 5.56%. Under `CCCOc1ccc2c(c1)OCC(CNC1CCc3ncnn3C1)=C2` (stereo not given) stands 10.2%. For `CCC1c2ccccc2CCN1CCCS(C)(=O)=O` (stereo not given), the Percent Effect is -1.94%. Consider `CCc1ncc2c(n1)CN(c1cc(NC3CC3)nc(N)n1)C2`, for which the Percent Effect is -118%. In the case of `NC(=O)C(NC1CCN(Cc2ccc(F)cc2)CC1)c1ccccc1` (stereo not given) it was -4.88%.
